Screens as filed in PubChem BioAssay.
ALDH1A1 inh = blocks purified human ALDH1A1 activity | P00352 | Potency, µM (titrated, usually from 75.3 µM), inactives show at the highest dose activity, negative = inhibition, actives largely listed as inhibitors | hit rate 7.3% among 220,000 | Purified ALDH1A1, NADH fluorescence, propionaldehyde substrate;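 further: plate controls were no enzyme wells and a reference inhibitor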
Tau fibril ThT = inhibitors of human tau fibril formation, thioflavin T binding | recombinant tau K18 P301L, heparin-induced fibrillization, ThT fluorescence | Potency, µM (titrated, usually from 57.4 µM), for inactives: top-dose activity, negative = inhibition, actives largely listed as inhibitors | AID 1460 | P10636 | hit rate 2.1% among 270,000; active means well fitted curve in the direction sought with a large enough effect; inconclusive means small, poorly fitted or top-dose-only effect, or another doubt; inactive means no such curve, though single readings can be large; an effect the other way counts as inactive or inconclusive; further: nearly all actives have a fitted effect of over 55% in size
Target sequence (P10636 561-689 P618L limits assumed): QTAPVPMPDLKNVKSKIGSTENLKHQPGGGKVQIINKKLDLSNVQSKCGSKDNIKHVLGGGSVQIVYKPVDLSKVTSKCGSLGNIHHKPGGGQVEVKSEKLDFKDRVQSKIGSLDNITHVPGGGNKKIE
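Heparin-induced fibrillization of the P301L-mutant K18 repeat-domain fragment of human tau was followed by ThT binding in quantitative high-throughput format.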
Tau fibril FP = blocks human tau fibril formation measured by polarization | K18 P301L tau heparin fibrillization, Alexa594 FP, 6 h | hit rate 0.39% among 280,000 | P10636 | Potency, µM (doses to about 57.7 µM), for the others: top-dose activity, negative = inhibition, hits mostly inhibitors; active means well fitted curve in the direction sought with a large enough effect; inconclusive means small, poorly fitted or top-dose-only effect, or another doubt; inactive means no such curve, though single readings can be large; an effect the other way counts as inactive or inconclusive; further: nearly all actives have a fitted effect of over 55% in size
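Heparin (20 uM) drove fibril formation of recombinant tau K18 P301L, 15 uM unlabeled with 0.24 uM Alexa 594 label, for 6 hr at 37 C in 100 mM sodium acetate pH 7. Fluorescence polarization (555/632 nm) read 1 hr after 30 uM ThT.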
Tau fluor counter = counter-screen for tau fibril formation inhibitors. tau K18 P301L (four-repeat tau fragment) Alexa594 fluorescence, heparin fibrillization. Potency, µM (highest dose often 57.7 µM), inactives show at the highest dose activity change, negative = decrease. hit rate 0.93% among 280,000. AID 1463; active means well fitted curve in the direction sought with a large enough effect; inconclusive means small, poorly fitted or top-dose-only effect, or another doubt; inactive means no such curve, though single readings can be large; an effect the other way counts as inactive or inconclusive; further: nearly all actives have a fitted effect of over 55% in size
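Human K18 P301L tau (15 uM unlabeled plus 0.24 uM Alexa 594-labeled, final) in 100 mM sodium acetate pH 7 was mixed with compound and 20 uM heparin and incubated 6 hr at 37 C.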
HPGD block = inhibitors of human 15-hydroxyprostaglandin dehydrogenase (HPGD) | P15428 | hit rate 4.3% among 150,000 | Potency, µM, without a hit: at the highest dose activity change, negative = inhibition, hits mostly inhibitors | AID 894 | purified HPGD, NADH fluorescence kinetic, PGE2 substrate
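20 nM HPGD preincubated 15 min at room temperature with compound in 50 mM Tris-HCl pH 8, 0.01% Tween 20. Started with 1 mM NAD+ and 30 uM prostaglandin E2; NADH fluorescence (360/450 nm) read 5 times over 30-s intervals, last minus first.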
KDM4E inh = inhibitors of human JMJD2E histone demethylase; JMJD2E catalytic domain, FDH-coupled NADH fluorescence (FDH is formaldehyde dehydrogenase); Potency, µM (doses to about 57.1 µM), inactives show top-dose activity change, negative = inhibition, actives largely listed as inhibitors; hit rate 1.6% among 230,000;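 further: 0% = wells with enzyme and -100% = buffer wells without enzyme; nearly all actives have a fitted effect of over 50% in size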
Target sequence (B2RXH2 1-337 limits assumed): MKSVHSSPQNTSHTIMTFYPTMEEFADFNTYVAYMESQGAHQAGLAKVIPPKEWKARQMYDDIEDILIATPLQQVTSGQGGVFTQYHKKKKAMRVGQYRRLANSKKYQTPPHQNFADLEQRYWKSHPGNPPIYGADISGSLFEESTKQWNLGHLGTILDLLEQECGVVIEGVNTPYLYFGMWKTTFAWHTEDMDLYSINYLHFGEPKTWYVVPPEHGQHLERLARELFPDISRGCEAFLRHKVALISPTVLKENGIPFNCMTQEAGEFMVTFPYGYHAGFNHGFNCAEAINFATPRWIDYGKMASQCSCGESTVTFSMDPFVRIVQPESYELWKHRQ
* = called active by the depositor; ? = inconclusive; / = not tested or not shown; [ ] = dose if it differs, or a comment. Rows were chosen to be rich in hits. Some 9.9% of all compounds tested hit in one or more screens of this group. Unless noted, the call rests on the fitted dose curve; in most records, active means well fitted inhibition curve with a large enough effect (not every such curve was filed as active); inconclusive means small, poorly fitted or top-dose-only effect, or another doubt; inactive means no such curve, though single readings can be large or run the other way. Unless noted, on the % scale 0 is the no-effect control and ±100 the full control effect; potency means the concentration at half of the fitted maximal effect.

SMILES	ALDH1A1 inh	Tau fibril ThT	Tau fibril FP	Tau fluor counter	HPGD block	KDM4E inh
O=C1CC(c2ccccc2)CC(O)=C1C=NCCN1CCNCC1 (centres undefined)	1%	-7%	-1%	3%	-10%	0%
O=C(N/N=C/c1cc(Cl)cc([N+](=O)[O-])c1O)C1CC1	?	16µM*	3%	-17%	/	?
Cc1ccc(NC(=O)CSC2=C(C#N)C(c3ccco3)CC(=O)N2)cc1 (centres undefined)	14µM*	-11%	-2%	-24%	-6%	7%
Cc1cccc(C)c1NC(=O)CSc1nccn1C	/	0%	-5%	-11%	/	/
O=C(Nc1cc([N+](=O)[O-])ccc1Cl)c1ccc2c(c1)OCO2	4%	1%	?	-22%	/	-4%
CC12CCC(C(=O)N(NC(=O)c3ccccc3Cl)C1=O)C2(C)C (centres undefined)	-7%	4%	0%	7%	-1%	11%
CN(C)c1ccnc(NCc2ccccc2)c1C#N	?	1%	-1%	-2%	14µM*	?
O=C1c2c(O)cc(O)cc2O[C@@]12c1c(cc(O)c3c1O[C@H](c1ccc(O)cc1)[C@@H](O)C3)O[C@@H]2c1ccc(O)cc1	-3%	?	3%	?	?	-6%
NC(=O)c1ccc[n+]([C@@H]2OC(COP(=O)([O-])OP(=O)(O)OCC3OC(n4cnc5c(N)ncnc54)C(O)C3O)C(O)C2O)c1 (some centres undefined)	-3%	-1%	-7%	-4%	-20%	-16%
NC(=S)N=Nc1c(O)n(Cc2ccc(F)cc2)c2ccccc12	1.4µM*	-12%	?	-23%	/	16%
Cc1nn(-c2ccccc2)c(OC(=O)c2cccc(Br)c2)c1S(=O)(=O)c1ccccc1	/	-1%	1%	-2%	/	/
CC(=O)Nc1cccc(NC(=O)Cn2cnc3c2c(=O)n(C)c(=O)n3C)c1	/	3%	-4%	2%	/	/
Cc1cccc(Cn2cc3c(=O)n(CC(=O)Nc4cccc(C)c4C)nc-3c3cc(F)ccc32)c1	/	?	12%	-5%	/	/
COc1ccc(NC(=O)c2cccc(-n3c(C)ccc3C)c2)c(OC)c1	1%	?	-9%	-13%	-7%	1%
O=C(NCc1ccccn1)c1cccc(NS(=O)(=O)c2cccc(F)c2)c1	14µM*	-4%	-8%	-7%	-16%	4%
Cc1ccc2[nH]c3c(c2c1)CN(C(=O)CN1CCCc2ccccc21)CC3	2.8µM*	?	-8%	-11%	22µM*	?
Cc1cc(C)cc(N(CCC#N)C(=O)CSc2nc3nc(C)cc(C)n3n2)c1	4%	-1%	0%	2%	-19%	1%
O=C(Nc1ccc(S(=O)(=O)Nc2ncccn2)cc1)c1cccc(Cl)c1	/	?	-4%	-17%	/	/
O=C(NC1CCCCC1)c1sc(=S)n2c1[nH]c(=O)c1ccccc12	3.2µM*	14µM*	12%	?	13µM*	4%
CCOc1ccc(CCNC(=O)CCn2c(=O)c3cccn3c3ccc(F)cc32)cc1OCC	/	-17%	10%	-22%	/	/
CCCN1Cc2cccc(C(=O)Nc3cc(C)cc(C)c3)c2C1=O	/	-6%	-4%	-8%	/	/
O=C1Nc2ccccc2N=C(c2ccccc2)C1Br (centres undefined)	16µM*	?	?	-20%	/	?
O=C(O)COc1ccccc1C(Nc1cccnc1)c1cc(Cl)c2cccnc2c1O (centres undefined)	-4%	18µM*	32µM*	-25%	/	-4%
COc1ccc(Nc2nc3c(S(=O)(=O)c4ccccc4)nnn3c3ccsc23)cc1OC	/	-15%	8%	-23%	/	/
O=C(NCCCN1CCOCC1)c1ccc(-n2nc(C(F)(F)F)cc2-c2cccs2)cc1	9%	-2%	-5%	-17%	-5%	-7%
SMILES	ALDH1A1 inh	Tau fibril ThT	Tau fibril FP	Tau fluor counter	HPGD block	KDM4E inh
Cc1cc(C)c2c3c(sc2n1)C1(CCSCC1)C(C#N)=C(N)O3	25µM*	-9%	?	-25%	-17%	?
Cc1ccc2nc(N3CCN(c4cccc(C)c4C)CC3)c3nnnn3c2c1	-3%	-16%	5%	-23%	-28%	3.5µM*
Cn1cccc1C(C#N)c1cccc(F)c1C#N (centres undefined)	25µM*	-12%	0%	-4%	/	-8%
COc1cc(NC(=O)c2ccc3c(SCC(=O)O)c4c(nc3c2)CCCC4)cc(OC)c1OC	10µM*	-9%	3%	-2%	/	?
Cc1ccn2c(/C=N/OCc3ccc(F)cc3)c(-c3ccc(Cl)cc3)nc2c1	22µM*	-16%	-3%	-9%	/	-30%
Cc1ccccc1CSCCNC(=O)c1ccccc1	?	-9%	1%	-6%	32µM*	9%
CCN(CC)S(=O)(=O)c1cccc(-c2n[nH]c(=S)n2/N=C/c2ccc(OC)cc2)c1	?	-11%	3%	?	16µM*	?
Cc1nc2ccccc2c(=O)n1/N=C/c1ccc(O)cc1O	0%	-7%	5%	-1%	/	?
COc1cccc(NC(=O)c2ccc(-c3ccc([N+](=O)[O-])cc3)o2)c1	?	?	15%	?	/	-9%
O=C(O)COc1ccccc1C(Nc1ccccn1)c1cc(Cl)c2cccnc2c1O (centres undefined)	2%	13µM*	?	-21%	-11%	?
CCOC(=O)c1c(C)oc2c1c1c(c3ccccc32)OCN(Cc2cccnc2)C1	0.2µM*	18µM*	?	?	-25%	?
O=C1C(C=Nc2ccccc2O)=C(O)c2ccccc21	6%	?	-2%	-29%	-14%	-12%
CSc1nc(N)nc(SCCS(=O)(=O)c2ccc(Cl)cc2)c1C#N	2.5µM*	?	6%	-28%	-29%	-11%
CCCCCCC1CC(CCc2nc(=S)[nH][nH]2)C(=O)O1 (centres undefined)	?	2%	0%	5%	16µM*	10%
CCOc1cc(/C=C2\C(=O)ON=C2C)ccc1OCc1ccccc1	3.5µM*	?	-7%	-9%	7.1µM*	0%
COc1cc(NC(=O)c2ccc(Cl)cc2)c(OC)cc1NC(=O)CN1CCCCC1	?	?	3%	-25%	/	?
CCc1ccc2c(c1)c1nc(C)sc1n2CC	32µM*	25µM*	?	-26%	28µM*	-14%
O=[N+]([O-])c1cccc(/C=N/Nc2nnc(-c3ccccc3)c(-c3ccccc3)n2)c1	-3%	-5%	-1%	-12%	-4%	3%
O=c1oc2ccc3ccccc3c2cc1-c1nnc(Nc2ccc(Cl)cc2Cl)s1	/	-4%	0%	-2%	/	/
